IL-1B inflam inh: blocks inflammasome-driven IL-1 beta release | THP-1 LPS/ATP IL-1B secretion, AlphaLISA, 16 h; active compounds read low | activity change, % at 57.5 µM | 4.7% of 360,000 active | AID 743279; in the data active means activity change below about -50%; inconclusive means mostly about -30% to -49%
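Secreted IL-1B measured by AlphaLISA bead assay after 16 h compound exposure of THP-1 cells; compounds (final up to 57.5 uM) added 1 h before LPS (250 ng/mL) and ATP (1.25 mM) stimulation; lower signal means less secretion.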
DT40 TDP1 CPT: growth inhibition of DT40 Tdp1-/-;hTDP1 cells with camptothecin (screen for TDP1 inhibitors); chicken DT40 Tdp1-/-;hTDP1 cells + 20 nM CPT, ATP luminescence, 48 h; Potency, µM (top dose mostly 46.2 µM), usual class: inhibitors; 12% of 420,000 active; AID 686979; further: nearly all actives have a fitted effect of over 55% in size
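Chicken DT40 Tdp1-/- cells complemented with human TDP1, 400 cells/well, exposed to compounds plus 20 nM camptothecin for at least 48 h at 37 C; viability read as ATP content by CellTiter-Glo luminescence.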
DT40 TDP1 no CPT: qHTS for Inhibitors of human tyrosyl-DNA phosphodiesterase 1 (TDP1): qHTS in cells in absence of CPT. DT40 Tdp1-/- hTDP1 cells, no CPT, ATP luminescence, 48 h. Potency, µM (series often up to 46.2 µM), hits mostly inhibitors. 15% of 420,000 active. AID 686978, 2013; further: nearly all actives have a fitted effect of over 55% in size
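Chicken DT40 Tdp1-/- cells complemented with human TDP1, screened without camptothecin (DMSO vehicle only), 400 cells/well. Compounds pin-transferred, cells incubated at 37 °C for at least 48 hr. Growth read as ATP-dependent luminescence (CellTiter-Glo, 30 min at RT).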
TGFb inhibitor: blocks TGF-b signaling. 1.2% of 410,000 active. Potency, µM (series often up to 46.1 µM), actives largely listed as inhibitors. HepG2 CAGA-GFP TGF-b/SMAD3 reporter, GFP fluorescence, 18 h; TGF-beta stimulated, 500 pg/mL final; further: nearly all actives have a fitted effect of over 65% in size
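GFP signal (ex488/em500-530) from TGF-beta-stimulated HEPG2 CAGA-GFP cells, 500 pg/mL final, 18 h at 37 degrees C in DMEM plus 1% FBS, normalized to unstimulated and DMSO-stimulated controls.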
TDP1 block: blocks human tyrosyl-DNA phosphodiesterase 1; AID 485290; Potency, µM (series often up to 130 µM), most hits filed as inhibitors; recombinant TDP1, AlphaScreen DNA substrate cleavage; 0.28% of 350,000 active; Q9NUW8; further: nearly all actives have a fitted effect of over 40% in size
Target sequence (Q9NUW8 whole entry, looked up): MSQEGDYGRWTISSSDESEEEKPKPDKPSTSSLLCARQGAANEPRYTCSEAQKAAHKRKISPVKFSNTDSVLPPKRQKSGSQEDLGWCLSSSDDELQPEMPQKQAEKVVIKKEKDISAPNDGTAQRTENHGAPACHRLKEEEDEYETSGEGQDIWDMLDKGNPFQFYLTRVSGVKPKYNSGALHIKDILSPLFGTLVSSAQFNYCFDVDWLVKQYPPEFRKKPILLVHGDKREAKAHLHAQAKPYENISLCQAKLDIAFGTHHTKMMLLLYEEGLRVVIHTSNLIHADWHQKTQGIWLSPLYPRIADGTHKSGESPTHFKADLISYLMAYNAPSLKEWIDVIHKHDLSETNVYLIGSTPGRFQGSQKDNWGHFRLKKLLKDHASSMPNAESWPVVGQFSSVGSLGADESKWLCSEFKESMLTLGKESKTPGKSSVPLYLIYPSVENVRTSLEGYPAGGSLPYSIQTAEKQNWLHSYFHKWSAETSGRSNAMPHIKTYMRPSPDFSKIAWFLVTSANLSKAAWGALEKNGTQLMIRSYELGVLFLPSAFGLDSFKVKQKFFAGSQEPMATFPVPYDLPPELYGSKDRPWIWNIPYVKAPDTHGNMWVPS
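Enzyme-compound mixtures sat 15 min at room temperature, followed by a 5 min reaction with 15 nM final substrate and 10 min with AlphaScreen beads. Recombinant human Tdp1 was used at 1 nM final.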
HepG2 viability: HepG2 cytotoxicity, counter-screen for TGF-b inhibitors; Potency, µM (highest dose often 46.1 µM), usual class: cytotoxic; AID 588856; HepG2 CAGA-GFP viability, ATP luminescence, 18 h; 0.76% of 410,000 active
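HepG2 CAGA-GFP cells (1000/well, DMEM with 1% FBS) received compound, then TGF-beta at 500 pg/mL final, and were incubated 18 hours at 37 degrees C. Viability was read by CellTiter-Glo luminescence. Media-only wells were set as complete cell-killing and DMSO as no toxicity.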
Large screens that a line does not name were inactive. This is a sample that favours compounds with a hit; in the whole collection about 19% have one here. Unless noted, the call rests on the fitted dose curve; in most records, active means well fitted curve in the direction sought with a large enough effect; inconclusive means small, poorly fitted or top-dose-only effect, or another doubt; inactive means no such curve, though single readings can be large; an effect the other way counts as inactive or inconclusive.

Cc1ccc(CSc2ccc3nnc(-c4ccccn4)n3n2)cc1	DT40 TDP1 CPT 12µM, DT40 TDP1 no CPT 16µM
CCOC(=O)C1CCCN(C(=O)COc2ccc(S(=O)(=O)N3CCOCC3)cc2)C1 (stereo not drawn)	IL-1B inflam inh -75
Cc1cc(C)c(COCc2cc(/C=N/O)c(C)cc2C)cc1/C=N/O	IL-1B inflam inh -82.9, DT40 TDP1 CPT inconclusive, DT40 TDP1 no CPT inconclusive, TGFb inhibitor inconclusive
Cc1ccc(S(=O)(=O)N2CCOCC2)cc1NC(=O)CNC(C)c1ccccc1 (stereo not drawn)	none
Cc1ccc(S(=O)(=O)n2cccc2/C=C/[N+](=O)[O-])cc1	IL-1B inflam inh inconclusive, DT40 TDP1 CPT 2.91µM, DT40 TDP1 no CPT 2.91µM, TGFb inhibitor 14.1µM, HepG2 viability 12.6µM (no result: TDP1 block)
c1coc(CNc2ncnc3nc[nH]c23)c1	none
CC(C)CC(=O)Nc1ccc(C(=O)COC(=O)Cc2n[nH]c(=O)c3ccccc23)cc1	none
CCCNC(=O)Cn1nc(-c2ccc(F)cc2)c2cnc3ccc(F)cc3c21	none (no result: IL-1B inflam inh)
Cc1oc(-c2ccc(C(=O)NCCC(C)C)cc2)nc1CS(=O)(=O)c1ccccc1	none (no result: IL-1B inflam inh)
COc1ccccc1NC(=O)c1cccc(N2C(=O)C3C4C=CC(C4)C3C2=O)c1 (stereo not drawn)	none
OCCOCCn1c(CCNc2nc(-c3ccc(Cl)cc3)cs2)nc2cc(Cl)c(Cl)cc21	DT40 TDP1 CPT inconclusive, DT40 TDP1 no CPT inconclusive, TGFb inhibitor inconclusive (no result: TDP1 block)
O=C1C(Cl)=C(N2CCCCC2)C(=O)C(Cl)=C1c1cnc(N2CCCCC2)s1	IL-1B inflam inh -71.3, DT40 TDP1 CPT 0.92µM, DT40 TDP1 no CPT 0.92µM
C[C@@H]1C=C(C(=O)NCc2nc3ccccc3[nH]2)O[C@H](OCCCCO)C1	none (no result: TDP1 block)
Cc1ccc(-c2nc(C)c(CCNC(=O)C(=O)Nc3cc(C)ccc3C)s2)cc1	none (no result: IL-1B inflam inh, DT40 TDP1 CPT, DT40 TDP1 no CPT)
CCCN(Cc1cc2cc(OC)ccc2[nH]c1=O)C(=O)c1ccncc1	DT40 TDP1 CPT inconclusive, DT40 TDP1 no CPT 16µM
O=C(NCCc1nc2ccccc2n1Cc1ccccc1)c1ccco1	DT40 TDP1 CPT inconclusive, DT40 TDP1 no CPT inconclusive (no result: IL-1B inflam inh)
CCOC(=O)C1=C(CS(=O)(=O)c2c(C)cc(C)cc2C)NC(=O)NC1c1cccc(OC)c1 (stereo not drawn)	DT40 TDP1 no CPT inconclusive (no result: IL-1B inflam inh)
CCCn1c(N2CCN(Cc3ccc(Cl)cc3)CC2)nc2ccccc21	DT40 TDP1 CPT inconclusive, DT40 TDP1 no CPT 11.6µM, TGFb inhibitor 15.8µM
CS(=O)(=O)N1CCC(n2c(C(F)(F)F)nc3cccnc32)CC1	none (no result: IL-1B inflam inh)
COc1ccccc1CNC(=O)CSc1ccc(C(=O)Nc2ccccc2OC)cc1[N+](=O)[O-]	DT40 TDP1 CPT 9.2µM, DT40 TDP1 no CPT 9.2µM
CCN(CC)S(=O)(=O)c1ccc(N2CCCC2)c(NS(=O)(=O)c2ccc([N+](=O)[O-])cc2)c1	DT40 TDP1 CPT inconclusive
CCCNC(=O)Cn1sc2nc(C)cc(C)c2c1=O	IL-1B inflam inh inconclusive, DT40 TDP1 CPT 3.66µM, DT40 TDP1 no CPT 4.11µM
CCOc1cccc(CNc2ccc(O)cc2)c1OCc1ccc(Cl)cc1	DT40 TDP1 CPT 14.6µM, DT40 TDP1 no CPT inconclusive, TGFb inhibitor inconclusive
CC(C)(C)c1ccc(C(=O)c2c[nH]c(C(=O)NCc3cccnc3)c2)cc1	DT40 TDP1 CPT 18.4µM, DT40 TDP1 no CPT 16.4µM

Source: PubChem
